Experimental data taken from PubChem BioAssay (NCI).
This is part of a sample that, as a whole, favours compounds with a hit. Of some 83,000 tested, about 20% had one in any assay.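 Values shown are percent growth following 48 h exposure of cells in 96-well plates to a single concentration of compound; below 10 was considered active.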 Active and inactive are the calls of the source.

Test system: RPMI-8226 leukemia
Test: NCI-60 one-dose screen, 48 h (100 = growth as untreated, 0 = no growth, -100 = all killed)
Conditions: 10 µM unless noted
Description: Growth inhibition of the RPMI-8226 human tumor cell line is measured as a screen for anti-cancer activity. Cells are grown in 96 well plates and exposed to the test compound for 48 hours. Compounds are tested at a single concentration, which is 10^-5 M for most compounds. The reported endpoint is percent growth (GI% or GIPRCNT), where numbers from 0 - 100% represent growth inhibition, and numbers from -100% - 0 represent cell death. For example, a value of 40 represents 60% growth inhibition. A value of 0 means no net growth occurred over the course of the experiment. A value of -40 indicates 40% of cells at the beginning of the experiment died by the end of the experiment. A value of -100 means all cells are dead at the end of the experiment.
NCI-60 Human Tumor Cell Lines Screen was performed using the standard one-dose NCI protocol, which is described in more detail at https://dtp.cancer.gov/discovery_development/nci-60/default.htm.
Compounds with GIPRCNT values below 10 were considered active. Activity score was based on GIPRCNT using the following formula: […]
Score is 0 for GIPRCNT values of 100 or above, 50 for GIPRCNT values of 0, and 100 for GIPRCNT values of -100.

SMILES	growth
O=C(/C=C/c1cc(Cl)ccc1Cl)Nc1ncc(Cc2ccc(Cl)cc2)s1	16.2% (inactive)
CN1CC[C@@H]2[C@@]3(C)CC[C@H](O)C(C)(C)[C@@H]3CC[C@@]2(C)[C@]2(C)CC[C@@]3(CO)CCC(C)(C)C[C@@H]3C12 (stereo not given in full)	74.6% (inactive)
C#CCOc1ccc(-c2csc(NC(=O)C=C)n2)cc1NS(=O)(=O)c1cccc2c(N(C)C)cccc12	-9.93% (active)
COc1ccc2c(c1)c(-c1nnc(N)nc1-c1c[nH]c3ccc(F)cc13)cn2C	28.2% (inactive)
N#Cc1nc(-c2ccc(Cl)cc2)oc1N1CCC(S(=O)(=O)N2CCOCC2)CC1	105% (inactive)
Nc1nc(=O)n([C@H]2C[C@H](O)[C@@H](CO)O2)cc1C=O	110% (inactive)
C=CCSC1=NC2C(N(CC)C(=O)N2CC)N1/N=C/C=C/c1ccccc1OC (stereo not given)	53.7% (inactive)
CCOC(=O)c1cnc2c(-c3ccc(Cl)c(Cl)c3)cnn2c1	87.7% (inactive)
CN1CCN(Cc2ccc(NC(=O)c3cncc(C#Cc4cnc(N)nc4)c3)cc2C(F)(F)F)CC1	22.7% (inactive)
N#Cc1c(-c2cccs2)cc(-c2cnccn2)nc1SCC(=O)N/N=C/c1ccccc1	-23.7% (active)
CN1CCN(c2ccc(Nc3nc(NCCNC(=O)c4ccc(F)cc4)c4sccc4n3)cc2)CC1	32.1% (inactive)
O=C(CCCCCCN1CC(=O)N2[C@@H](C3CC3)c3[nH]c4ccccc4c3C[C@H]2C1=O)NO	56.2% (inactive)
CCOC(=O)c1c(NC(=O)c2cccc(C(F)(F)F)c2)sc2c1CCC(=O)C2	7.65% (active)
Cn1cc(-c2nn3cc(-c4ccncc4)nc3s2)c2cc(Br)ccc21	15.2% (inactive)
O=C(Nc1ccc(Cl)c(C(F)(F)F)c1)Nc1ccc2c(ccn2C(=O)c2cccc(F)c2)c1	-6.63% (active)
Cn1ncc2c(C(=O)c3ccc(F)cc3)nc(C(C)(C)C)nc21	100% (inactive)
CN1CCN(c2ccc(Nc3nc(NCCCNS(=O)(=O)c4cccc(F)c4)c4sccc4n3)cc2)CC1	7.54% (active)
C=C(C=O)[C@@H]1CC[C@]2(C(=O)O)CC[C@]3(C)C(CC[C@@H]4[C@@](C)(CCC#N)[C@H](C(=C)C=O)CC[C@]43C)[C@@H]12 (stereo not given in full)	-8.52% (active)
COc1ccc(Cn2cc(C#N)c(N)c2C(C)=O)cc1	105% (inactive)
C#C[C@]1(O)CC[C@H]2[C@@H]3CC=C4c5sc(N6CCN(C)CC6)nc5CC[C@]4(C)[C@H]3CC[C@@]21C	-13.3% (active)

SMILES	growth
C/C(=N\NC(=O)/C=C/CC(=O)O)c1nnn(-c2ccc([N+](=O)[O-])cc2)c1C	101% (inactive)
O=C(CCCCCCNC(=O)C(O)(O)C(F)(F)F)Nc1ccc(Br)cc1	20.7% (inactive)
COC(=O)c1cccc(NC2=CC(=O)C(C)=C(C)C2=O)c1	80.8% (inactive)
O=C(/C=C/c1ccccc1)c1cccc(O)c1	-17.9% (active)
CN1CCN(Cc2ccc(/C=N/Nc3ccnc4cc(Cl)ccc34)cc2)CC1	46.7% (inactive)
CCc1cc(OC(=O)N2CCC(N3CCCCC3)CC2)ccc1Nc1cc(-c2ccc(-n3cccn3)cc2)[nH]n1	20.9% (inactive)
CCOC(=O)c1c(NC(=O)c2cccc(C(F)(F)F)c2)sc2c3c(ccc12)OCN(C)C3	-47.6% (active)
COc1ccc(-c2cc(-c3ccc(N(C)C)cc3)n3c(n2)nc2ccccc23)cc1	23.1% (inactive)
CCN(CC)CCOc1ccc(C(=C(c2ccccc2)C2CCCC2)c2ccc(OCCN(CC)CC)cc2)cc1	-30.8% (active)
O=C1/C(=C/C=C/c2ccco2)SC(=S)N1Cc1ccccc1	93.6% (inactive)
CCOC(=O)Nc1ccc2c(ccn2C(=O)c2cccc(F)c2)c1	24.6% (inactive)
O=C(Nc1ccc(N=Cc2c(O)[nH]c3ccccc23)cc1)Nc1ccc(S(=O)(=O)Nc2ncccn2)cc1	107% (inactive)
CCCCSC1=C(Cl)CN(c2ccccc2)C1=O	78% (inactive)
CNC(=O)c1cc(Oc2ccc3c(c2)sc2nc(-c4ccc(N(C)C)cc4)cn23)ccn1	6.21% (active)
C[C@H](Nc1ncnc2ccc(-c3cnc(Cl)c(NS(C)(=O)=O)c3)cc12)c1ccccc1	-7.72% (active)
O=S(=O)(NCCCNc1nccc(-c2[nH]c(-c3ccccc3)nc2-c2ccc(F)c(O)c2)n1)c1cccc(F)c1	45% (inactive)
C#CCOc1cccc(-c2nc(N)nc(Nc3ccccc3SSc3ccccc3Nc3nc(N)nc(-c4cccc(OCC#C)c4)n3)n2)c1	22% (inactive)
Cc1nc(N)sc1-c1csc(Nc2ccc(C(F)(F)F)cc2)n1	26.6% (inactive)
CCOC(=O)c1ccccc1NC1=C(Cl)C(=O)c2nc(C)ccc2C1=O	99.3% (inactive)
COc1ccc(OC)c(CCn2cncc2-c2c[nH]c3ccc(Cl)cc23)c1	33.9% (inactive)
